RecA intein inh: Mtb RecA intein splicing inhibitors, primary screen, biochemical, fluorescence, HTS. inhibition, % (test concentration not listed). cell-free RecA intein splicing. 290,000 tested, 0.75% active. Protein RecA (Mycobacterium tuberculosis (strain ATCC 25618 / H37Rv)), P9WHJ3; in the data active = inhibition above about 30%; inconclusive = no clear call, values can overlap the other calls;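 also: 0% = vehicle wells and 100% = reference inhibitor control wells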
Target sequence (P9WHJ3 whole entry, looked up): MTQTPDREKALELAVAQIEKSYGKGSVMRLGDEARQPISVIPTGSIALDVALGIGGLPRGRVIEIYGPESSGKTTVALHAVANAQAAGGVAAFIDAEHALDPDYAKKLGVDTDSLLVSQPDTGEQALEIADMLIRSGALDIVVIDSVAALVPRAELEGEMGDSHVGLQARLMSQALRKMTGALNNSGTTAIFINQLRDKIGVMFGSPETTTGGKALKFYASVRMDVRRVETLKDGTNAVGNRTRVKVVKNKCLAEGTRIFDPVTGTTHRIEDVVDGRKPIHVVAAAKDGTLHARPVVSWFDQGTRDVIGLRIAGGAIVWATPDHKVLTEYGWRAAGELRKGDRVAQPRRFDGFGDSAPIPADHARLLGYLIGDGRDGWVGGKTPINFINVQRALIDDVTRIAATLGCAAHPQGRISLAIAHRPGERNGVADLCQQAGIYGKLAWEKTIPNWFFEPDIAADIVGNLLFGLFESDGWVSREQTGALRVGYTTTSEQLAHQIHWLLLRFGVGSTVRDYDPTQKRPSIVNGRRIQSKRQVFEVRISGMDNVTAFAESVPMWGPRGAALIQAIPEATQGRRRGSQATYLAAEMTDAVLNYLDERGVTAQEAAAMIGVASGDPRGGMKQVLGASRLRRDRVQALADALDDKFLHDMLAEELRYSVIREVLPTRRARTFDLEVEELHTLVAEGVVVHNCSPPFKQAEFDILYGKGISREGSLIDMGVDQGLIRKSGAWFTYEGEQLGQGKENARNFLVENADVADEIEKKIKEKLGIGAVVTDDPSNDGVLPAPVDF
CCHF vOTU inh: CCHFV vOTU protease inhibitors, primary screen, biochemical, Pep-AMC substrate, fluorescence | Crimean-Congo hemorrhagic fever virus L polyprotein viral ovarian tumor (vOTU) protease … | inhibition, % at 11.5 µM | 370,000 tested, 0.55% active | AID 651958, 2012; in the data active = inhibition above about 30%; also: 0% = vehicle wells with enzyme and 100% = no enzyme wells
BJeLR viability: MLPCN primary cell-based screen for lethality selective to Ras in HRASV12 cells; BJeLR (HRASV12) viability, CellTiter-Glo ATP luminescence, 48 h; inhibition, % (test concentration not listed); 300,000 tested, 0.17% active; in the data active = inhibition above about 50%; inconclusive = no clear call, values can overlap the other calls
Yp Topo-I inh: Yersinia pestis topoisomerase I inhibitors, primary screen, biochemical, cleavage product accumulation, plate reader, single point | activity, % at 10 µM | DNA topoisomerase I (Yersinia pestis CO92) | 360,000 tested, 0.064% active | Y. pestis Topo-I cleavage product accumulation | AID 504884, 2011; in the data active = activity above about 50%, passing the limit was not always enough; inconclusive = no clear call, values can overlap the other calls
BioA inh: M. tuberculosis BioA enzyme inhibitors, primary screen, biochemical, plate reader, single point, HTS; 360,000 tested, 0.096% active; 7,8-diaminopelargonic acid synthase BioA (Mycobacterium tuberculosis); inhibition, % at 9.99 µM; purified M. tuberculosis BioA enzyme; AID 602481, 2012; in the data active = inhibition above about 40%; inconclusive = no clear call, values can overlap the other calls
Mtb betalactam: beta-lactam sensitization of Mtb H37Rv, H37Rv; M. tuberculosis H37Rv growth with meropenem, percent inhibition; inhibition, % at 25 µM; 330,000 tested, 0.27% active; call rule not given here;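 also: growth measured after seven days incubation then overnight dye step; 0% = bacteria only wells and 100% = bacteria with antibiotic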
* hit, by the source's call; ? = inconclusive; . = not tested or not shown. Sampled rows, rich in hits. Any-hit rate of the full collection: about 1.1%.

SMILES	RecA intein inh	CCHF vOTU inh	BJeLR viability	Yp Topo-I inh	BioA inh	Mtb betalactam
CCN1CCN(Cc2oc(CO)cc(=O)c2O)CC1	-2.4	-2.7	0.9	-0.8	-1.1	-12.0
COC(=O)C1CN(Cc2ccccc2)CCS(=O)(=O)N1Cc1cn(Cc2ccc(F)cc2)nn1 (stereo unspecified)	.	-0.4	.	.	.	.
Cc1cccc(NC(=O)CN2C(=O)N/C(=C\c3ccccc3OCc3ccc(C(=O)O)cc3)C2=O)c1	.	10.6	1.4	14.7	-0.1	-0.7
Cc1ccc(S(=O)(=O)N(C)C[C@H]2Oc3ccc(NS(=O)(=O)c4ccc(Cl)cc4)cc3CC(=O)N([C@H](C)CO)C[C@H]2C)cc1	.	.	.	.	-1.4	.
CC(=O)C1=C(C)OC(N)=C(C#N)C1c1cccnc1 (stereo unspecified)	-10.1	8.9	3.3	6.1	.	-2.2
CCCN1C=CC(=C2C(=O)c3ccccc3C2=O)C=C1	0.2	4.2	68.0*	12.4	-1.0	9.7
Cc1ccc(S(=O)(=O)N(C)C[C@H]2Oc3cc(C#Cc4ccccc4)ccc3S(=O)(=O)N([C@@H](C)CO)C[C@H]2C)cc1	.	.	.	.	-2.4	.
COC(=O)C1=C(C)OC(N)=C(C#N)C1c1c(C)nn(-c2ccccc2)c1Cl (stereo unspecified)	5.1	-9.9	-14.1	-1.2	-0.1	-3.3
N#Cc1ncc(-c2ccc3c(c2)OCCOCCOCCOCCOCCO3)nc1C#N	44.1*	-15.6	-2.3	-2.9	-0.5	100.0
CCOC(=O)c1c(NC(=O)CCl)sc(CN(C)C)c1-c1ccccc1	50.0*	-1.5	0.4	18.7	.	90.2
CC(C)(C)OC(=O)NCc1ccc(NC(=O)c2nc[nH]c2C(=O)NCCCNC(=O)c2[nH]cnc2C(=O)Nc2ccc(CNC(=O)OC(C)(C)C)cc2)cc1	.	.	.	79.2*	-2.0	9.3
CO[C@@H]1CN(C)C(=O)c2cc(NC(=O)C3CCC3)ccc2OC[C@H](C)N(C)C[C@@H]1C	.	.	.	.	1.4	.
Cc1ccc(S(=O)(=O)Nc2cccc3c2O[C@H](CN(C)S(=O)(=O)c2ccc(C)cc2)[C@@H](C)CN([C@H](C)CO)C3=O)cc1	.	.	.	.	-1.7	.
Nc1ccc(Br)c2c1C(=O)c1ccccc1C2=O	9.1	.	1.8	.	.	9.2
CCOc1ccccc1C(=O)N1CCN(c2cccc(Cl)c2)CC1	2.1	1.6	52.9*	20.2	-0.6	-5.3
CCO/C=C1\C(=O)N(c2ccccc2)C(=O)c2ccccc21	.	.	.	3.3	-2.1	2.4
COc1ccc(CCNc2nc(C)c(C(C)=O)s2)cc1OC	0.0	.	4.4	-0.8	81.3*	0.5
CN(C)c1ccc(Cc2cc3c(O)ccc(O)c3cc(Cc3ccc(N(C)C)cc3)c2=O)cc1	.	33.9*	.	-14.9	.	.
C[C@@H]1CC=C[C@H]2[C@H]1C(=O)N(Cc1ccccc1)[C@H]2c1ccc(F)c(Br)c1	32.4*	.	1.1	.	.	.
O=C(N/N=C/c1ccccc1Cl)c1[nH]c2ccc(Br)cc2c1-c1ccccc1	18.6	-10.1	60.5*	5.8	.	-3.8
OC(c1cc(-c2ccc(Cl)cc2)nc2ccccc12)C1CCCCN1 (stereo unspecified)	6.5	6.5	125.7*	-4.0	22.9	100.0
Cc1cccc(CN2CCN(C(=O)CCl)CC2)c1	33.1*	-9.1	5.3	3.2	-0.2	97.9
CS(=O)(=O)NNC(=O)Cn1nnc(-c2cc(C(F)(F)F)cc(C(F)(F)F)c2)n1	22.0	10.6	-5.7	-8.0	-0.2	-3.0
COC(=O)Cc1c(C)[nH]n(-c2cc(Cl)cc(Cl)c2)c1=O	40.3*	9.9	-11.1	2.6	.	4.1
O=C(Nc1ccccc1C(=O)O)c1cccc(NC(=O)c2ccco2)c1	-4.4	15.5	-11.2	0.8	0.5	-1.8
SMILES	RecA intein inh	CCHF vOTU inh	BJeLR viability	Yp Topo-I inh	BioA inh	Mtb betalactam
CCOC(=O)Cc1csc(NC(=O)CC(C)(C)C)n1	0.8	29.6*	5.1	0.2	1.9	1.9
OCCNC(=S)Nc1ccc2nsnc2c1	45.9*	4.3	5.8	-12.3	2.5	-3.1
Oc1c(N=Nc2ccc(F)cc2)ccc2ccccc12	26.1	-0.2	3.1	-2.1	-2.0	31.5
C[C@@H]1CN([C@@H](C)CO)C(=O)c2cc(NC(=O)Cn3cnnn3)ccc2O[C@H]1CN(C)Cc1ccc(C(=O)O)cc1	.	.	.	.	3.7	.
CCc1ccc(N2C(=O)C(Cl)=C(N3CCCCCC3)C2=O)cc1	-4.2	9.3	3.3	10.5	-2.3	3.2
CC(C)(C)c1nnc(N/N=C/c2ccccc2O)n(N)c1=O	-6.6	3.9	61.9*	1.6	-0.6	7.2
CC(=O)Nc1ccc(NC(=O)CN(c2cccc([N+](=O)[O-])c2)S(C)(=O)=O)cc1	-0.7	7.0	68.6*	4.5	.	-1.3
CCCn1c(N2CCC(Cc3ccccc3)CC2)nc2c1c(=O)[nH]c(=O)n2C	-4.1	3.2	3.7	51.6*	2.8	61.6
O=C1O[C@H](c2ccccc2)[C@H](c2ccccc2)N2[C@H]1[C@@H](C(=O)Nc1nc3ccccc3s1)[C@]1(C(=O)Nc3ccc(C#CCCO)cc31)[C@H]2c1ccc(OCCO)cc1	.	.	.	.	-1.8	.
COC(=O)[C@@H]1Cc2c([nH]c3ccccc23)C(C)(C)N1C(=O)CCl	-3.6	4.5	90.7*	-5.6	1.7	73.8
O=C(c1ccncc1)N1CC[C@@H]2[C@@H](CO)Nc3ccc(-c4ccccc4)cc3[C@@H]21	.	.	.	.	10.0	.
C[C@H]1CN([C@@H](C)CO)C(=O)c2cc(N(C)C)ccc2O[C@@H]1CN(C)S(C)(=O)=O	.	.	.	.	-2.5	.
CCN(CC)c1ccc(/C=N/NC(=O)c2cccc(S(=O)(=O)N3CCOCC3)c2)c(O)c1	-1.2	7.7	53.6*	3.8	-1.6	1.7
Cc1cc(C(=O)N/N=C2\CC(=O)CC(C)(C)C2)c(C)n1-c1ccccc1	.	-0.7	8.5	12.0	.	-5.0
CC1CCc2c(N3CCC(O)CC3)c(F)cc3c(=O)c(C(=O)O)cn1c23 (stereo unspecified)	.	-1.3	.	3.8	-0.2	-6.1
O=C(CCl)N1N=C(c2ccco2)CC1c1ccco1 (stereo unspecified)	53.9*	9.8	-4.0	-2.6	0.3	98.9
O=C(C[C@H]1CC[C@H]2NC[C@H](O)COC[C@@H]2O1)NCc1ccc2c(c1)OCO2	.	.	.	.	2.4	.
O=S(=O)(c1ccc2c(c1)C(=NO)c1cc(S(=O)(=O)N3CCCCC3)ccc1-2)N1CCCCC1	1.0	-2.9	94.9*	13.2	.	?
c1ccc2nc(-c3nc4ccccc4o3)ccc2c1	-0.9	-27.6	53.4*	12.5	-1.3	.
